# According to PubChem BioAssay (NCATS):
# Several values for one entry are separate records, joined by “and”; a condition that tells them apart may be missing. Equal values may be shown once. Inconclusive results are not listed. A call without a number means that no potency is given here. Activity calls are given as the source filed them. Unless noted, calls come from the whole dose curve; as a rule, active = well fitted curve in the direction sought with a large enough effect; inconclusive = small, poorly fitted or top-dose-only effect, or another doubt; inactive = no such curve, though single readings can be large; an effect the other way counts as inactive or inconclusive.
# What was measured:
# [1] = Cell Viability - HepG2 (AID 433; calls by dose curve;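 note: potency is the fitted concentration of half-maximal effect; potency for ATP loss meaning cytotoxicity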); settings: qHTS
# In short: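 HepG2 cells, 1500 per well, treated 40 hr at 37 °C in complete medium; viability from intracellular ATP by CellTiter-Glo luminescence. Normalized to DMSO and 100 uM tamoxifen; AC50 from Hill fit of qHTS concentration-response.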
# [2] = Cell Viability - SK-N-SH (AID 435; calls by dose curve;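 note: potency is the fitted concentration of half-maximal effect; compound exposure lasted 40 h at 37 °C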); settings: SK-N-SH neuroblastoma cell viability qHTS
# In short: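 SK-N-SH neuroblastoma cells (1500/well) treated 40 h at 37 °C in complete medium; viability read as cellular ATP by CellTiter-Glo luminescence. Normalized to DMSO and 100 uM tamoxifen; AC50 from Hill fits of qHTS concentration-response.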
# [3] = Cell Viability - SH-SY5Y (AID 544); settings: SH-SY5Y neuroblastoma cell viability; viability change, negative = cytotoxic: at 92.2 µM (top of the series); note: nearly all actives have a fitted effect of over 55% in size; note: potency is the fitted concentration of half-maximal effect
# In short: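 Cytotoxicity measured via ATP-dependent luciferase luminescence (CellTiter-Glo) following 40 h, 37 °C exposure of 1500 SH-SY5Y cells per well. Concentration-response data were fitted with the standard Hill equation to give AC50.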
# [4] = Cell Viability - Renal Proximal Tubule (AID 545); settings: renal proximal tubule cells viability, primary cells of rat origin; activity change, negative = cytotoxicity: at 91.7 µM (top of the series); note: nearly all actives have a fitted effect of over 40% in size
# In short: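 Rat renal proximal tubule primary cells, 1000/well, exposed to compounds for 40 hr at 37 °C in complete medium; cellular ATP read by CellTiter-Glo luminescence. AC50 from concentration-response fitted with standard Hill equation.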
# [5] = Cell Viability - LYMP2-001 (AID 921); settings: LYMP2-001 lymphoblastoid cell viability; series mostly up to 92.2 µM; note: nearly all actives have a fitted effect of over 70% in size; note: potency is the fitted concentration of half-maximal effect
# In short: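 Human lymphoblastoid LYMP2-001 cells, 2500 per well, in complete medium, treated 24 h at 37 C. Viability from cellular ATP by CellTiter-Glo luminescence; AC50 from Hill-equation fits of qHTS concentration-response.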
# [6] = Cell Viability - LYMP2-005 (AID 967); settings: LYMP2-005 lymphoblastoid cell viability; series mostly up to 92.2 µM; note: potency is the fitted concentration of half-maximal effect
# In short: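 Human lymphoblastoid LYMP2-005 cells, 2,500 per well in complete medium, rested 5 h at 37C then compound-treated 24 h at 37C. Intracellular ATP read by CellTiter-Glo luminescence after 30 min at room temperature; AC50 from Hill-equation fits of concentration-response data.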
# [7] = Cell Viability - LYMP2-015 (AID 971); settings: LYMP2-015 lymphoblastoid cell viability; series mostly up to 92.2 µM; note: nearly all actives have a fitted effect of over 55% in size; note: potency is the fitted concentration of half-maximal effect
# In short: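 Cytotoxicity readout: decrease in intracellular ATP (CellTiter-Glo luminescence) in 2500 LYMP2-015 lymphoblastoid cells/well after 24 h compound exposure at 37 C. Concentration-response data fitted with the standard Hill equation to give AC50.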
# [8] = Cell Viability - LYMP2-010 (AID 981); settings: LYMP2-010 lymphoblastoid cell viability, qHTS; series mostly up to 92.2 µM;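 note: cells exposed to compound for 24 hours at 37 °C; nearly all actives have a fitted effect of over 55% in size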; note: potency is the fitted concentration of half-maximal effect
# In short: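 CellTiter-Glo ATP luminescence measured cytotoxicity after 24 h compound exposure at 37 C. LYMP2-010 cells were seeded at 2500/well, with tetraoctylammonium bromide as control; concentration-response curves gave AC50 values by the Hill equation.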
# [9] = Cell Viability - LYMP2-024 (AID 988); settings: LYMP2-024 lymphoblastoid cell viability; series mostly up to 92.2 µM; note: nearly all actives have a fitted effect of over 60% in size; note: potency is the fitted concentration of half-maximal effect
# In short: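 Cytotoxicity was taken as a decrease in ATP (CellTiter-Glo luminescence) after 24 hr compound exposure at 37 C of LYMP2-024 lymphoblastoid cells, 2500 cells/well. Concentration-response data were fitted to the Hill equation to give AC50.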
# [10] = target: Thyroid hormone receptor beta (Homo sapiens) (UniProt P10828); assay: qHTS assay for small molecule agonists of thyroid hormone receptor beta signaling (AID 588545; calls by dose curve; note: potency is the fitted concentration of half-maximal effect); settings: TR-UAS-bla GripTite HEK 293, beta-lactamase ratio, agonist mode, 18 h; series mostly up to 76.7 µM
# Chain of Thyroid hormone receptor beta (Homo sapiens) (P10828 whole entry, looked up): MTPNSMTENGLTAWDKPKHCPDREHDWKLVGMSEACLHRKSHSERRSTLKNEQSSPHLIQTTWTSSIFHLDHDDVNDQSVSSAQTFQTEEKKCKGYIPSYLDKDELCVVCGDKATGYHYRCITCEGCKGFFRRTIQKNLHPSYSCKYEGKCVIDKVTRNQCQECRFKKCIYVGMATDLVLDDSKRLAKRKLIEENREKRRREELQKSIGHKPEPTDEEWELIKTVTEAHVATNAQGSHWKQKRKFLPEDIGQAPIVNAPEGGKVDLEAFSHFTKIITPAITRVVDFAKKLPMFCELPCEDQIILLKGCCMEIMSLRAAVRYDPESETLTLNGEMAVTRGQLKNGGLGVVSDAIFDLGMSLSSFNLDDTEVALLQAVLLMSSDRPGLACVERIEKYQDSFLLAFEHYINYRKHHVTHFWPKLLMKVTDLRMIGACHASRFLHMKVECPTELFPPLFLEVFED
# In short: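 Stimulation of a TR-driven beta-lactamase reporter was quantified in GripTite HEK 293 cells. Compound series ran for 18 hrs; curves were normalized to T3 and DMSO controls and fitted to yield EC50.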
# [11] = qHTS assay for small molecule antagonists of retinoid X receptor alpha signaling (AID 588546; active = well fitted inhibition curve with a large enough effect in the signal ratio, with a control signal flat, not every such curve was filed as active; the % refers to the signal ratio;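 note: cells stimulated with 9-cis-retinoic acid as agonist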); settings: HEK293T RXRa-UAS-bla, beta-lactamase ratio, antagonist mode; measured here: W530 green channel, cytotoxicity proxy
# In short: (§1)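 Beta-lactamase reporter inhibition, read as CCF4 fluorescence ratio (ex 405, em 460/530 nm) after 2 h at RT. HEK293T UAS-bla cells, 2500/well, were stimulated with 9-cis-RA at 500 or 100 nM final alongside test compound for 18 h at 37 C.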
# [12] = target: Retinoic acid receptor RXR-alpha (Homo sapiens) (UniProt P19793); assay: as above; settings: HEK293T RXRa-UAS-bla, beta-lactamase ratio, antagonist mode
# Chain of Retinoic acid receptor RXR-alpha (Homo sapiens) (P19793 whole entry, looked up): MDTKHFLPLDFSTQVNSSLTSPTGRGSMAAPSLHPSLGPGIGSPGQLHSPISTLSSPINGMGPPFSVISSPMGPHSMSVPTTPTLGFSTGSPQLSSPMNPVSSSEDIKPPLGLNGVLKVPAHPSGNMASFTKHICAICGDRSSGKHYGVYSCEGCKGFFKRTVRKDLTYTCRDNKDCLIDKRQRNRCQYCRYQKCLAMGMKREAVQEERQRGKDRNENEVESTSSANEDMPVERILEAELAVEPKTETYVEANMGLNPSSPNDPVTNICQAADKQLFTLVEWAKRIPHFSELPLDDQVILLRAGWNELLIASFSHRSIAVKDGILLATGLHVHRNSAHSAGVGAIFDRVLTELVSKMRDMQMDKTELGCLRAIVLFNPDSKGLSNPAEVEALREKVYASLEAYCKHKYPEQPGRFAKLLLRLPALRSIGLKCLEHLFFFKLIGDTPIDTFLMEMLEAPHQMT
# In short: as §1
# [13] = target: Thyroid hormone receptor beta (Homo sapiens) (UniProt P10828); assay: qHTS assay for small molecule antagonists of thyroid hormone receptor beta signaling (AID 588547; active = well fitted inhibition curve with a large enough effect in the signal ratio, with a control signal flat, not every such curve was filed as active; the % refers to the signal ratio;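 note: cells stimulated with 0.4 nM T3 agonist during compound exposure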); settings: TR-UAS-bla HEK293, beta-lactamase ratio, antagonist mode, 18 h
# In short: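 Inhibition of T3-driven (0.4nM final) beta-lactamase reporter activity was measured over 0.59 nM to 92 uM compound after 18 h at 37 C. The cells were GripTite HEK293 TR-UAS-bla in charcoal/dextran-stripped serum, with CCF4 ratio read-out and IC50 from Hill fits.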
# [14] = target: Voltage-gated inwardly rectifying potassium channel KCNH2 (Homo sapiens) (UniProt Q12809); assay: qHTS Assay for Small Molecule Inhibitors of the Human hERG Channel Activity (AID 588834); settings: U2OS BacMam hERG, FluxOR thallium flux fluorescence; series mostly up to 92.2 µM;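 note: top concentration of the series differs between compounds; lower thallium flux fluorescence means stronger hERG block; nearly all actives have a fitted effect of over 50% in size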
# Chain of Voltage-gated inwardly rectifying potassium channel KCNH2 (Homo sapiens) (Q12809 whole entry, looked up): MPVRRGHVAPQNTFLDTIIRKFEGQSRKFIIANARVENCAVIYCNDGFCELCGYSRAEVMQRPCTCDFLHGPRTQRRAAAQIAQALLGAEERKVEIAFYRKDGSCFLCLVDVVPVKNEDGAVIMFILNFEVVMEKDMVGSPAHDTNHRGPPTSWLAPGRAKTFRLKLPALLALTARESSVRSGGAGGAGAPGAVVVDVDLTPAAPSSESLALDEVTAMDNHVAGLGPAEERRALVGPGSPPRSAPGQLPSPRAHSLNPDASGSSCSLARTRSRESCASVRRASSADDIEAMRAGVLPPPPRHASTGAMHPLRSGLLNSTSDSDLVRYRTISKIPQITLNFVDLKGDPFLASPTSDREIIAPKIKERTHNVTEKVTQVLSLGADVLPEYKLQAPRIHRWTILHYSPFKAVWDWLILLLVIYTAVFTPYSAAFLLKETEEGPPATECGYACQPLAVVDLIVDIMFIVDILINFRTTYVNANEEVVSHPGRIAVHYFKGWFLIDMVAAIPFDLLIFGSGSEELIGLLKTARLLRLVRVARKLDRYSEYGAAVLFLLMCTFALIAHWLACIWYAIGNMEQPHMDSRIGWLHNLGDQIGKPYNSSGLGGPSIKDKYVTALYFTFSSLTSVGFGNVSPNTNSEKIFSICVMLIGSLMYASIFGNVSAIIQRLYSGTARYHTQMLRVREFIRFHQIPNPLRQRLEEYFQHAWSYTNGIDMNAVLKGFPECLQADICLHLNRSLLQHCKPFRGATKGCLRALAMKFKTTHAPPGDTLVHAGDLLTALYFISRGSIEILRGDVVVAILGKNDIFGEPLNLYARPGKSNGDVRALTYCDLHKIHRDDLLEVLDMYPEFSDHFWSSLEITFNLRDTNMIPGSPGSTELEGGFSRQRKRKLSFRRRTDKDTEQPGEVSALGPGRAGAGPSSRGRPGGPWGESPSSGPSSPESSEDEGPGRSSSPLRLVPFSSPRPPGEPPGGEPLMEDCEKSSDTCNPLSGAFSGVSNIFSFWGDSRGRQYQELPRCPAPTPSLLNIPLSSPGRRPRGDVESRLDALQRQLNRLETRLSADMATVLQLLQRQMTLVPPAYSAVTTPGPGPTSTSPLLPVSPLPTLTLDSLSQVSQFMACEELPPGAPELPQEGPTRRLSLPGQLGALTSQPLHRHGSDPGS
# In short: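 Thallium serves as surrogate for K+ influx through BacMam-delivered hERG in U2OS cells. Compounds are added for about 10 minutes after dye loading; stimulation buffer then starts flux, monitored kinetically on FDSS.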
# [15] = qHTS assay for small molecule disruptors of the mitochondrial membrane potential - 5 hr assay (AID 651755; calls by dose curve; note: nearly all actives have a fitted effect of over 40% in size); settings: JC-1-type ratio dye; series mostly up to 92.2 µM
# In short: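 Membrane-potential dye readout: red aggregate (540 ex/590 em) versus green monomer (490 ex/535 em) fluorescence after 30 min dye loading, following 5 hr compound exposure at 37C of overnight-plated HepG2 cells.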
# [16] = qHTS assay for small molecule antagonists of the retinoid-related orphan receptor gamma (ROR-gamma) signaling pathway - cell viability counter screen (AID 720652; active = well fitted curve in the direction sought with a large enough effect in the repeat runs; an effect the other way counts as inactive or inconclusive;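 note: CHO reporter cells with doxycycline-induced ROR-gamma expression; compound exposure lasted 16 hr before ATP read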); settings: RORgamma reporter cell line viability counter screen; series mostly up to 92.2 µM
# In short: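 Cytotoxicity counter screen: intracellular ATP (CellTiter-Glo luminescence) measured in the doxycycline-induced CHO RORE-luciferase reporter line after 16 hr compound exposure at 37 C, 5% CO2.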
# [17] = target: Nuclear receptor subfamily 1 group I member 2 (Rattus norvegicus) (UniProt Q9R1A7); assay: qHTS assay for small molecule activators of the rat pregnane X receptor (rPXR) signaling pathway (AID 651751; call rule not given here); settings: rPXR reporter cells, luciferase (One-Glo), 24 h
# Chain of Nuclear receptor subfamily 1 group I member 2 (Rattus norvegicus) (Q9R1A7 whole entry, looked up): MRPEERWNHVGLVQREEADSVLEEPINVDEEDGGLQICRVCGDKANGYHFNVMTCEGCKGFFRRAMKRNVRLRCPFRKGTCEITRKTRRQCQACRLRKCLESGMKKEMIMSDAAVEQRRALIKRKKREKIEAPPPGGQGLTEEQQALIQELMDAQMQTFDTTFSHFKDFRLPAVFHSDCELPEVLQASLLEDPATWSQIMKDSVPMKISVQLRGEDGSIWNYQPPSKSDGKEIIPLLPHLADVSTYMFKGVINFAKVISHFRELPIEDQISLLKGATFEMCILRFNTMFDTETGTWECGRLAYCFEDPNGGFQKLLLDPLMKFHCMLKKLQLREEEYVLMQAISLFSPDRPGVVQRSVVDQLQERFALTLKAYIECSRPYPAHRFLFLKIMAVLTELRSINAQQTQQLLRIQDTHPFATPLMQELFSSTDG
# [18] = Cell Viability - Jurkat (AID 426;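 active = dose-dependent loss of cell ATP signal giving a full or clear fitted curve, ranked by lower potency value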; note: potency is the fitted concentration of half-maximal effect); settings: qHTS
# In short: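 Cytotoxicity taken as drop in cellular ATP (CellTiter-Glo luminescence, 20 min room temperature) after 40 hr, 37C treatment of 5000 Jurkat Clone E6-1 cells per well; concentration-response fitted with Hill equation for AC50.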
# [19] = Cell Viability - Hek293 (AID 427;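 active = compounds whose dose-response curve shows a full or clear partial loss of cell viability, called from curve shape rather than a numeric limit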;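 note: potency is the fitted concentration of half-maximal effect; cells exposed to compound for 40 hours at 37 °C before reading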); settings: qHTS
# In short: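 Luminescent ATP content (CellTiter-Glo, 20 min at room temperature) was measured after a 40 hr, 37 °C compound exposure of HEK293 cells. AC50 values came from Hill-equation fits of qHTS concentration-response data normalized to DMSO and 100 uM tamoxifen.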
# [20] = MultiTox-Fluor Cytotoxicity Assay - LYMP1-002 - Dead Cells (AID 960); settings: LYMP1-002 lymphoblastoid cells, dead-cell protease fluorescence; series mostly up to 46.1 µM; note: nearly all actives have a fitted effect of over 60% in size; note: potency is the fitted concentration of half-maximal effect
# In short: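 Dead-cell fluorescence (Ex/Em 485/520) after 16 h compound exposure at 37 C of LYMP1-002 lymphoblastoid cells in complete medium; AC50 by Hill equation, with data scaled between DMSO and 15 uM tetraoctylammonium bromide.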
smiles,measurement,setting,value
CCCCC(CC)COP(=O)(OCC(CC)CCCC)OCC(CC)CCCC (stereo not given),Potency,[1],> 92 µM (inactive)
same,Potency,[2],> 92 µM (inactive)
same,Potency,[3],inactive
same,Potency,[4],inactive
same,Potency,[5],inactive
same,Potency,[6],inactive
same,Potency,[7],inactive
same,Potency,[8],inactive
same,Potency,[9],inactive
same,Potency,[10],inactive
same,max response,[11],-7.24%
same,max response,[12],-4.08% (inactive)
same,activity change % (negative = inhibition),[13],-23.6% (inactive)
same,Potency,[14],inactive
same,Potency,[15],inactive
same,Potency,[16],inactive
same,max response,[17],1.51% (inactive)
c1ccc(COCc2ccccc2)cc1,Potency,[18],> 92 µM (inactive)
same,Potency,[19],> 92 µM (inactive)
same,Potency,[1],> 92 µM (inactive)
same,Potency,[2],> 92 µM (inactive)
same,Potency,[3],inactive
same,Potency,[4],inactive
same,Potency,[5],inactive
same,Potency,[20],inactive
same,Potency,[6],inactive
same,Potency,[7],inactive
same,Potency,[8],inactive
same,Potency,[9],inactive
same,Potency,[10],inactive
same,max response,[11],-0.558%
same,max response,[12],-1.13% (inactive)
same,activity change % (negative = inhibition),[13],-18.1% (inactive)
same,Potency,[14],inactive
same,Potency,[15],inactive
same,Potency,[16],inactive
same,max response,[17],4.39% (inactive)
C=CC(=O)OCCCCCCOC(=O)C=C,Potency,[18],21.1 µM (active)
same,Potency,[1],> 92 µM (inactive)
same,Potency,[2],50.2 µM (active)
same,"viability change, negative = cytotoxic",[3],-98.1% (active)
same,Potency,[5],31.6 µM (active)
same,Potency,[20],31.6 µM (active)
same,Potency,[6],39.8 µM (active)
same,Potency,[7],39.8 µM (active)
same,Potency,[8],39.8 µM (active)
same,Potency,[9],31.6 µM (active)
same,Potency,[10],inactive
same,max response,[11],3.39% and -7.34%
same,max response,[12],-43.4% (inactive) and 3.26% (inactive)
same,activity change % (negative = inhibition),[13],-7.08% (inactive)
same,Potency,[14],inactive
same,Potency,[15],inactive
same,max response,[17],-2.77% (inactive) and -1.84% (inactive)
COc1ccc(C)cc1N,Potency,[18],> 92 µM (inactive)
same,Potency,[19],> 92 µM (inactive)
same,Potency,[1],> 92 µM (inactive)
same,Potency,[2],> 92 µM (inactive)
same,Potency,[4],inactive
same,Potency,[5],inactive
same,Potency,[20],inactive
same,Potency,[6],inactive
same,Potency,[7],inactive
same,Potency,[8],inactive
same,Potency,[9],inactive
same,max response,[11],-0.963%
same,max response,[12],10.5% (inactive)
same,activity change % (negative = inhibition),[13],-19.2% (inactive)
same,Potency,[14],inactive
same,Potency,[15],inactive
same,Potency,[16],inactive
same,max response,[17],8.96% (inactive)
O=C(O)/C=C/c1ccc(/C=C/C(=O)O)cc1,Potency,[18],> 92 µM (inactive)
same,Potency,[19],> 92 µM (inactive)
same,Potency,[1],> 92 µM (inactive)
same,Potency,[2],> 92 µM (inactive)
same,Potency,[3],inactive
same,Potency,[4],inactive
same,Potency,[5],inactive
same,Potency,[20],inactive
same,Potency,[6],inactive
same,Potency,[7],inactive
same,Potency,[8],inactive
same,Potency,[9],inactive
same,max response,[11],-0.222%
same,max response,[12],14.1% (inactive)
same,activity change % (negative = inhibition),[13],2.91% (inactive)
same,Potency,[15],inactive
same,Potency,[16],inactive
same,max response,[17],0.0892% (inactive)
CC(=O)CC(=O)Nc1ccccc1,Potency,[19],> 92 µM (inactive)
same,Potency,[1],> 92 µM (inactive)
same,Potency,[2],> 92 µM (inactive)
same,Potency,[3],inactive
same,Potency,[4],inactive
same,Potency,[5],inactive
same,Potency,[20],inactive
same,Potency,[6],inactive
same,Potency,[7],inactive
same,Potency,[10],inactive
same,max response,[11],10.1% and 20.6%
same,max response,[12],-1.7% (inactive) and -15.3% (inactive)
same,activity change % (negative = inhibition),[13],8.7% (inactive) and 11% (inactive)
same,Potency,[14],inactive
same,Potency,[15],inactive
same,Potency,[16],inactive
same,max response,[17],8.9% (inactive) and 1.01% (inactive)
Cc1cc(-c2ccc(N=Nc3cc(S(=O)(=O)O)c4ccccc4c3N)c(C)c2)ccc1N=Nc1cc(S(=O)(=O)O)c2ccccc2c1N,Potency,[3],31.6 µM (active)
same,Potency,[10],inactive
same,max response,[11],-6.21%
same,max response,[12],0.921% (inactive)
same,activity change % (negative = inhibition),[13],-25.1% (inactive)
same,Potency,[14],inactive
same,Potency,[16],inactive
same,max response,[17],-3.26% (inactive)
CCCCCCCC/C=C\CCCCCCCC(=O)N(CCO)CCO,Potency,[18],68.3 µM (active)
same,Potency,[1],> 92 µM (inactive)
same,"viability change, negative = cytotoxic",[3],-99.3% (active)
same,Potency,[5],inactive
same,Potency,[20],31.6 µM (active)
same,Potency,[6],inactive
same,Potency,[7],inactive
same,Potency,[8],inactive
same,Potency,[9],inactive
same,Potency,[15],inactive
same,Potency,[16],inactive
same,max response,[17],3.59% (inactive)
CCN(CC)c1ccc2c(C)cc(=O)oc2c1,Potency,[18],> 92 µM (inactive)
same,Potency,[19],> 92 µM (inactive)
same,Potency,[1],> 92 µM (inactive)
same,Potency,[2],> 92 µM (inactive)
same,Potency,[3],inactive
same,Potency,[5],inactive
same,Potency,[6],inactive
same,Potency,[7],inactive
same,Potency,[8],inactive
same,Potency,[9],inactive
same,Potency,[10],22.4 µM (active)
same,Potency,[14],inactive
same,Potency,[16],inactive
